From PubChem BioAssay (Tox21)
Values joined by “and” are separate entries in the source; they are usually repeats but may differ in a detail not shown here. Equal entries are not always repeated. Inconclusive results are not listed. More than one record can exist for a structure, and the calls need not agree. Active and inactive are the calls of the source. Unless noted, calls follow the shape of the dose curve; as a rule, active = well fitted curve in the direction sought with a large enough effect in the repeat runs; inconclusive = weak or mixed curves; inactive = no such curve, though single readings can be large; an effect the other way counts as inactive or inconclusive.

How the values were obtained:
[1] = molecular target: Retinoic acid receptor RXR-alpha (Homo sapiens) (UniProt P19793); assay: qHTS assay to identify small molecule agonists of the RXR signaling pathway (AID 1159527; calls by dose curve; also: nearly all actives have a fitted effect of over 35% in size)
How it was run: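 Agonist-mode beta-lactamase reporter assay: HEK 293T RXR-alpha-UAS-bla cells treated 16 hr at 37 C with compounds, 9-cis retinoic acid as positive control. LiveBLAzer FRET substrate, 405 nm excitation, 460/530 nm emission.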

[2] = qHTS assay to identify small molecule agonists of the AP-1 signaling pathway - cell viability counter screen (AID 1159525; calls by dose curve; also: nearly all actives have a fitted effect of over 55% in size; also: potency is read from the fitted curve at half-maximal effect)
How it was run: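 Intracellular ATP by Cell Titer Glo luminescence (30 min, RT) in the same ME-180 AP-1-bla wells after the 5 h compound exposure at 37 °C. Normalised to tetra n-octyl ammonium bromide and DMSO controls.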

[3] = qHTS assay to identify small molecule antagonists of the estrogen related receptor (ERR) signaling pathway from Tox21 library - cell viability counter screen (AID 1224834); also: nearly all actives have a fitted effect of over 30% in size; also: potency is read from the fitted curve at half-maximal effect
How it was run: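 ERR cells, 2,000/well; 6 h settle at 37 C/5% CO2; pin-tool compound transfer in DMSO; 17.5 h at 37 C; CellTiter-Fluor, 30 min; fluorescence intensity.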

[4] = molecular target: Luciferin 4-monooxygenase (Photinus pyralis) (UniProt P08659); assay: qHTS assay to identify small molecule inhibitors of firefly luciferase (AID 1224835); also: nearly all actives have a fitted effect of over 25% in size; also: potency is read from the fitted curve at half-maximal effect
How it was run: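 Inhibition of purified Photinus luciferase is measured by luminescence. Substrate levels (D-luciferin, ATP) sit at their KM values. Each compound is tested in a concentration series.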

[5] = qHTS RealTime-Glo MT Cell Viability Assay in HEK293 cells - 32 hour (AID 1224868); also: nearly all actives have a fitted effect of over 50% in size; also: potency is read from the fitted curve at half-maximal effect
How it was run: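 HEK293 cells seeded with NanoLuc/prosubstrate reagent, rested 5 h at 37 C, then dosed and kept at 37 C up to 40 h. Nonlytic real-time luminescence from viable cells read at 0, 8, 16, 24, 32 and 40 h.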

[6] = A CellTox Green Cytotoxicity Assay to monitor cytotoxicity in HEK293 cells - 8 hour (AID 1224884); also: nearly all actives have a fitted effect of over 35% in size; also: potency is read from the fitted curve at half-maximal effect
How it was run: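 Cells (HEK293, 600/well) and dye reagent are dispensed together. After 5 h at 37 C, 23 nL compound is pinned in. Plates stay at 37 C for 40 h with fluorescence read at 0h, 8h, 16h, 24h, 32h and 40h.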

[7] = qHTS assay to identify small molecule antagonists of the sonic hedgehog signaling (Shh) pathway - cell viability counter screen (AID 1259367); also: nearly all actives have a fitted effect of over 55% in size; also: potency is read from the fitted curve at half-maximal effect
How it was run: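 CellTiter-Fluor signal in conditioned medium-stimulated 3T3 Gli1-Luc cells, 23 hr compound exposure, 37C.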

[8] = molecular target: Nuclear receptor subfamily 1 group I member 2 (Homo sapiens) (UniProt O75469); assay: Human pregnane X receptor (PXR) small molecule agonists, qHTS assay (AID 1346982); also: nearly all actives have a fitted effect of over 35% in size; also: potency is read from the fitted curve at half-maximal effect
How it was run: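 Cells: HepG2 stably carrying PXR-Luc. Medium held 5% charcoal-stripped FBS. Compounds in DMSO added after 5 hr plating, incubated 24 hr, then luminescence quantified with ONE-Glo.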

[9] = molecular target: Cytochrome P450 2C9 (Homo sapiens) (UniProt P11712); assay: Cytochrome P450 Family 2 Subfamily C Member 9 (CYP2C9) small molecule antagonists: luciferase reporter qHTS assay (AID 1671198); also: nearly all actives have a fitted effect of over 50% in size; also: potency is read from the fitted curve at half-maximal effect
How it was run: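 Enzyme-substrate mix preincubated with compound 10 min at room temperature; reaction started with NADPH regeneration solution, 1 h 37C. Luminescent luciferin product read after 20 min detection reagent.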

[10] = qHTS assay to identify small molecule antagonists of the retinoid acid receptor (RAR) signaling pathway - cell viability counter screen (AID 1159551); also: nearly all actives have a fitted effect of over 35% in size; also: potency is read from the fitted curve at half-maximal effect
How it was run: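 Cells (C3RL4) are plated, incubated overnight, dosed with compound in DMSO, then given retinol at 1 uM final. After 6 h at 37 C, CellTiter-Glo is added and luminescence read following 30 min at room temperature.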

[11] = qHTS assay to identify small molecule agonists of the constitutive androstane receptor (CAR) signaling pathway - cell viability counter screen (AID 1224836); also: nearly all actives have a fitted effect of over 45% in size; also: potency is read from the fitted curve at half-maximal effect
How it was run: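 Cell viability multiplexed with the CAR agonist screen: CellTiter-Fluor fluorescence after 23 hr at 37 C. HepG2-CYP2B6-hCAR cells got compounds at 15 concentrations with PK11195 at 0.75 uM final.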

[12] = qHTS assay to identify small molecule antagonists of the constitutive androstane receptor (CAR) signaling pathway - cell viability counter screen (AID 1224837); also: nearly all actives have a fitted effect of over 45% in size; also: potency is read from the fitted curve at half-maximal effect
How it was run: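 Viability was measured with CellTiter-Fluor in a HepG2 line carrying stably transfected hCAR and a CYP2B6-2.2kb construct. Cells were exposed for 23 hr at 37 C to 15 compound concentrations with 50 nM CITCO as agonist.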

[13] = qHTS RealTime-Glo MT Cell Viability Assay in HepG2 cells - 24 hour (AID 1224867); also: nearly all actives have a fitted effect of over 50% in size; also: potency is read from the fitted curve at half-maximal effect
How it was run: (§1)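 HepG2 cells (600/well) were dispensed with RealTime-Glo reagents, incubated 5 h at 37 °C, then treated with compounds in DMSO for up to 40 h. Nonlytic NanoLuc luminescence reflecting viable cells was read at each stated time point.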

[14] = qHTS RealTime-Glo MT Cell Viability Assay in HepG2 cells - 32 hour (AID 1224877); also: nearly all actives have a fitted effect of over 55% in size; also: potency is read from the fitted curve at half-maximal effect
How it was run: as §1

[15] = A CellTox Green Cytotoxicity Assay to monitor cytotoxicity in HepG2 cells - 24 hour (AID 1224878); also: nearly all actives have a fitted effect of over 45% in size; also: potency is read from the fitted curve at half-maximal effect
How it was run: (§2)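 Cells and non-lytic dye reagent are dispensed together (600 HepG2 cells/well) and incubated 5 h before DMSO compound transfer. Kinetic fluorescence is then recorded in the same wells during 40 h at 37 C.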

[16] = A CellTox Green Cytotoxicity Assay to monitor cytotoxicity in HepG2 cells - 40 hour (AID 1224879); also: nearly all actives have a fitted effect of over 40% in size; also: potency is read from the fitted curve at half-maximal effect
How it was run: as §2

[17] = A CellTox Green Cytotoxicity Assay to monitor cytotoxicity in HepG2 cells - 32 hour (AID 1224883); also: nearly all actives have a fitted effect of over 50% in size; also: potency is read from the fitted curve at half-maximal effect
How it was run: as §2

[18] = qHTS RealTime-Glo MT Cell Viability Assay in HepG2 cells - 16 hour (AID 1224885); also: nearly all actives have a fitted effect of over 50% in size; also: potency is read from the fitted curve at half-maximal effect
How it was run: as §1

[19] = qHTS assay to identify small molecule agonists of the TGF-beta/Smad signaling pathway - cell viability counter screen (AID 1346829); also: top concentration of the series differs between compounds; nearly all actives have a fitted effect of over 45% in size
How it was run: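 SBE-bla HEK 293T cells plated overnight, compound exposure 5 hr at 37 C. Viability read in the same wells by CellTiter-Glo luminescence after 30 min at room temperature, following the beta-lactamase read.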

[20] = qHTS assay to identify small molecule agonists of the estrogen related receptor signaling pathway with the pleiotropic PPARgamma coactivator (PGC) (AID 1224823)
How it was run: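 Luminescence readout (One-Glo, 30 min RT) from PGC/ERR cell line treated 18 h at 37 C with pin-tool-delivered DMSO compound solutions; cells plated 6 h before dosing. Quantitative HTS format.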

Measured: Potency

Sequence of Retinoic acid receptor RXR-alpha (Homo sapiens) (P19793 whole entry, looked up): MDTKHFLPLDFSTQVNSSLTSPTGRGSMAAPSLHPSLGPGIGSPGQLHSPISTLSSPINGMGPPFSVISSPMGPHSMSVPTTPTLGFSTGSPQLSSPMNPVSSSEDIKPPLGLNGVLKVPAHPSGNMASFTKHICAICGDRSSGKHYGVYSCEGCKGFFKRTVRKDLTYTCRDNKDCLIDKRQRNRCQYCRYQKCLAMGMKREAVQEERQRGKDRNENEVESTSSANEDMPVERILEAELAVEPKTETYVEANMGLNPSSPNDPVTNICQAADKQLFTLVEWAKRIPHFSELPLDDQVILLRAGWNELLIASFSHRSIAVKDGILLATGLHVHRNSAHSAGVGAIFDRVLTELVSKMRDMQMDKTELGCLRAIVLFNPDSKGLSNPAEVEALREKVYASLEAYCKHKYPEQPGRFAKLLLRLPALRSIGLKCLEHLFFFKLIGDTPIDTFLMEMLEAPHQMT
Sequence of Nuclear receptor subfamily 1 group I member 2 (Homo sapiens) (O75469 whole entry, looked up): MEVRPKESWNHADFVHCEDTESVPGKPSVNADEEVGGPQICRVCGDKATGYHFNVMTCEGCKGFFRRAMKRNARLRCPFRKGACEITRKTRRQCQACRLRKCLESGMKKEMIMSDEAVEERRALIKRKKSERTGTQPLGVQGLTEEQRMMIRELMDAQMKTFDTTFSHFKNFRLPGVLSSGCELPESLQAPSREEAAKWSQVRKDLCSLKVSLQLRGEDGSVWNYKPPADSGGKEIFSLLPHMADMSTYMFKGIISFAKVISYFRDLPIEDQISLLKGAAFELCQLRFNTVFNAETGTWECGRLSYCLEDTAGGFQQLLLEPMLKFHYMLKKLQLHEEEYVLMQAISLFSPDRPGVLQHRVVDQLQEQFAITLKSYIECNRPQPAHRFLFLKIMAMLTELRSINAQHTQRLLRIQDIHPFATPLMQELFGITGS
Sequence of Luciferin 4-monooxygenase (Photinus pyralis) (P08659 whole entry, looked up): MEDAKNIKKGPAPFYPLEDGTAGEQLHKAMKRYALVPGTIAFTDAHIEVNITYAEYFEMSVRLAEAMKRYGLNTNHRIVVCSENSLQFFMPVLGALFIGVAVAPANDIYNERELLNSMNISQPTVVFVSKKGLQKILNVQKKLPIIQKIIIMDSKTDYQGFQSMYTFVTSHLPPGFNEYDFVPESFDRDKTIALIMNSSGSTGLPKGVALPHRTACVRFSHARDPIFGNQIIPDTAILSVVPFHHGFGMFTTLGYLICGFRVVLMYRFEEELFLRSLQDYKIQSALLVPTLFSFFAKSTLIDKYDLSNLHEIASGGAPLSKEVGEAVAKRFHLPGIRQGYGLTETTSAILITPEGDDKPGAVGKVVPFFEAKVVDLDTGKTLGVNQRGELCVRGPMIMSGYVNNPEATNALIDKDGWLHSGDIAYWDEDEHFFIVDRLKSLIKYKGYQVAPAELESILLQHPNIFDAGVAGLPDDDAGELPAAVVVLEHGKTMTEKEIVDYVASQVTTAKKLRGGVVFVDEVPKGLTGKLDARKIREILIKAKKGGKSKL
Sequence of Cytochrome P450 2C9 (Homo sapiens) (P11712 whole entry, looked up): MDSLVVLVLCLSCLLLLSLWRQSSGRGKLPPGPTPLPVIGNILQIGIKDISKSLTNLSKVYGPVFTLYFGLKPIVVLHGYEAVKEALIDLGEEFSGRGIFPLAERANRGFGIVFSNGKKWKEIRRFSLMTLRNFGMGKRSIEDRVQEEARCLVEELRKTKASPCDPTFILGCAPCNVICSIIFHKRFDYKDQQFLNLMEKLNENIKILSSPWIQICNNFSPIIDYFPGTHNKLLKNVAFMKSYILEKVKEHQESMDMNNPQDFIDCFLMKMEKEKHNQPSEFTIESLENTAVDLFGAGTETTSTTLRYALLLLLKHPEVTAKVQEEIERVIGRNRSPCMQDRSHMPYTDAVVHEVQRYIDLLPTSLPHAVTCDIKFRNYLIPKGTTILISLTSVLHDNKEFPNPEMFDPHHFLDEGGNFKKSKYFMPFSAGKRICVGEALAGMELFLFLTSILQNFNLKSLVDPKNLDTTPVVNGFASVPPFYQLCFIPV

O=C1OC(=O)c2c(Cl)c(Cl)c(Cl)c(Cl)c21
inactive: [1]

Cc1nnc2n1-c1sc(CCc3ccc(CC(C)C)cc3)cc1C(c1ccccc1Cl)=NC2C (stereo unspecified)
active: [2] 26.8 µM | [3] 26.6 µM | [5] 9.52 µM | [8] 4.22 µM | [9] 27.5 µM
inactive: [4] | [6] | [7]

O=C1C(I)=CC(=C(c2cc(I)c(O)c(I)c2)c2ccccc2C(=O)O)C=C1I
active: [8] 11.9 µM | [9] 3.89 µM
not listed: [2] | [3] | [4] | [20]
inactive: all other assays above

ClC1=C(Cl)C(Cl)(Cl)C(Cl)=C1Cl
inactive: [1]

CCN(CC)C(=O)Cl
not listed: [20]
inactive: all other assays above

C[C@]12CC[C@@H](O)C[C@@H]1CC[C@@H]1[C@@H]2CC[C@]2(C)C(=O)CC[C@@H]12
active: [2] 49 µM | [5] 24.5 µM
not listed: [1] | [3] | [4] | [8] | [9] | [20]
inactive: all other assays above

Nc1ccc(Cl)cc1[N+](=O)[O-]
inactive: [1]

N#Cc1cc([N+](=O)[O-])ccc1N
not listed: [1] | [3] | [7] | [11] | [12] | [20]
inactive: all other assays above

CC1COC(Cn2cncn2)(c2ccc(Oc3ccc(Cl)cc3)cc2Cl)O1 (stereo unspecified)
active: [3] 27.3 µM | [5] 19.5 µM | [8] 61.1 µM | [9] 1.12 µM
inactive: [2] | [10] | [4] | [15] | [6] | [7] | [19]

ClC(Cl)=C(c1ccc(Cl)cc1)c1ccccc1Cl
active: [8] 30.6 µM | [9] 25.2 µM
not listed: [1] | [5] | [6] | [15] | [16] | [17] | [20]
inactive: all other assays above

Cc1c(N)cccc1[N+](=O)[O-]
inactive: [1]

Cc1cc(C(C)(C)c2ccc(O)c(C)c2)ccc1O
active: [3] 51.9 µM | [5] 23.4 µM | [7] 46.2 µM | [8] 58.2 µM | [9] 5.37 µM
inactive: [2] | [10] | [4] | [13] | [14] | [18] | [19]

CCCCC(CC)COC(=O)c1ccc(C(=O)OCC(CC)CCCC)cc1 (stereo unspecified)
inactive: [1]

O=S(=O)(C(Cl)(Cl)Cl)C(Cl)(Cl)Cl
inactive: [8]
active: [2] 49 µM | [10] 61.1 µM | [3] 48.6 µM | [4] 20 µM | [11] 54.5 µM | [12] 30.6 µM | [13] 38.9 µM | [5] 9.77 µM | [14] 34.7 µM | [15] 27.5 µM | [16] 19.5 µM | [17] 24.5 µM | [6] 24.5 µM | [18] 38.9 µM | [7] 54.5 µM | [9] 11.2 µM

CCOC(=O)C(O)(c1ccc(Cl)cc1)c1ccc(Cl)cc1
active: [2] 44.1 µM and 43.6 µM | [3] 49.1 µM | [5] 22.1 µM | [9] 10.1 µM and 7.96 µM
27.6 µM (active) and inactive: [8]
inactive and 38.9 µM (active): [15]
inactive and 43.6 µM (active): [16] | [17]
not listed: [1] | [7] | [10] | [20]
inactive: all other assays above

Cc1ccc(N(SC(F)(Cl)Cl)S(=O)(=O)N(C)C)cc1
active: [2] 30.9 µM | [10] 48.6 µM | [3] 30.6 µM | [4] 44.8 µM | [11] 30.6 µM | [12] 24.3 µM | [13] 11 µM | [5] 5.49 µM | [14] 9.77 µM | [15] 11 µM | [16] 6.92 µM | [17] 6.92 µM | [6] 21.9 µM | [18] 15.5 µM | [7] 17.2 µM | [9] 5.64 µM
inactive: [19] | [8]

CCc1cccc(CC)c1N
inactive: [1]

CCCCC(CC)COC(=O)CCCCC(=O)OCC(CC)CCCC (stereo unspecified)
inactive: [1]

Cc1cc(C)c(C(=O)P(=O)(c2ccccc2)c2ccccc2)c(C)c1
inactive: [10] | [4] | [14] | [6]
active: [2] 38.9 µM | [5] 49 µM | [7] 54.5 µM | [8] 9.69 µM | [9] 15.9 µM

COCCOC(=O)c1ccccc1C(=O)OCCOC
inactive: [1]

ClC1=C(Cl)[C@]2(Cl)[C@@H]3[C@@H](Cl)[C@H]4O[C@H]4[C@@H]3C1(Cl)C2(Cl)Cl
inactive: [4] | [11] | [12] | [7] | [19]
active: [2] 49 µM | [8] 30.6 µM | [9] 39.9 µM

C=CC(=O)OCCCC
inactive: [1]

CC(CCl)OC(C)CCl (stereo unspecified)
inactive: [1]

O=C(c1ccc(Cl)cc1)c1ccc(Cl)cc1
inactive: [1]

O=C(O)C(c1ccc(Cl)cc1)c1ccc(Cl)cc1
inactive: [1]

c1ccncc1
inactive: [1]

O=[N+]([O-])c1cc(C(F)(F)F)ccc1Cl
inactive: [1]

Brc1cc(Br)cc(Br)c1
inactive: [1]

Clc1ccccc1-c1ccccc1Cl
inactive: [3] | [4] | [11] | [12] | [13] | [14] | [18] | [7]

NC(=NCCC[C@H](N)C(=O)O)N[N+](=O)[O-]
inactive: [20]

CC(C)(C)OC(=O)NC1[C@H]2CNC[C@@H]12 (stereo partly specified)
inactive: [20]

Oc1ccc2c3c1O[C@H]1c4[nH]c5c(c4C[C@@]4(O)[C@@H](C2)N(CC2CC2)CC[C@]314)C[C@@]1(O)[C@H]2Cc3ccc(O)c4c3[C@@]1(CCN2CC1CC1)[C@H]5O4
inactive: [20]

C[N+]1(C)CCc2cc3c(cc2[C@H]1[C@@H]1OC(=O)c2c1ccc1c2OCO1)OCO3
inactive: [20]

CCCN(CCC)[C@@H]1CCc2ccc(O)cc2C1
inactive: [20]

CCCN(CCC)C1Cc2cc(OC)c(OC)cc2C1
inactive: [20]

NC(CCCCCP(=O)(O)O)C(=O)O (stereo unspecified)
inactive: [20]

CN(C(=O)Cc1ccc(Cl)c(Cl)c1)C(CN1CCCC1)c1cccc(OCC(=O)O)c1 (stereo unspecified)
inactive: [20]

CCCN(CCC)CCc1ccc(O)c(O)c1
inactive: [20]

O=C1CCCN1CC#CCN1CCCC1
inactive: [20]

O=C1/C(=C/c2ccccc2)C[C@@]2(O)[C@H]3Cc4ccc(O)c5c4[C@@]2(CCN3CC2CC2)[C@H]1O5
inactive: [20]

COc1ccc(CNC(=O)/C=C/c2ccc3[nH]cc(CCN(C)C)c3c2)cc1
inactive: [20]

CCCN(CCC)[C@@H]1CCc2cccc(O)c2C1
inactive: [20]

CC(=O)NBr
inactive: [20]

COc1ccc2c(c[n+](C)c3c4cc5c(cc4ccc23)OCO5)c1OC
inactive: [20]

NCCc1c[nH]c2ccc(C(N)=O)cc12
inactive: [20]

COc1cc(C(O)CN)ccc1O (stereo unspecified)
inactive: [20]

CC(C)(O)[C@@H]1[C@H]2OC(=O)[C@@H]1[C@]1(O)C[C@H]3O[C@]34C(=O)O[C@H]2[C@]14C (tested in a mixture with another compound)
inactive: [20]
